Hits are enriched below; roughly 3.5% of the tested compounds scored in any of these assays.
MITF primary = inhibitors of human MITF. O75030. AlphaScreen MITF homodimerization, bead proximity signal. inhibition, % at 2.6 µM. actives 0.91% (n = 650,000). AID 1259374; in the data active = inhibition above about 50%
FBW7 act = activators of human E3 ligase FBW7; AlphaScreen FBW7–phospho-cyclin E peptide binding, activator screen; normalized activity (activation), % at 26.1 µM; actives 0.13% (n = 650,000); in the data active = normalized activity above about 1.9%;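 note: purified mutant Fbw7 with reduced substrate affinity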
Target sequence (Q969H0 whole entry, looked up): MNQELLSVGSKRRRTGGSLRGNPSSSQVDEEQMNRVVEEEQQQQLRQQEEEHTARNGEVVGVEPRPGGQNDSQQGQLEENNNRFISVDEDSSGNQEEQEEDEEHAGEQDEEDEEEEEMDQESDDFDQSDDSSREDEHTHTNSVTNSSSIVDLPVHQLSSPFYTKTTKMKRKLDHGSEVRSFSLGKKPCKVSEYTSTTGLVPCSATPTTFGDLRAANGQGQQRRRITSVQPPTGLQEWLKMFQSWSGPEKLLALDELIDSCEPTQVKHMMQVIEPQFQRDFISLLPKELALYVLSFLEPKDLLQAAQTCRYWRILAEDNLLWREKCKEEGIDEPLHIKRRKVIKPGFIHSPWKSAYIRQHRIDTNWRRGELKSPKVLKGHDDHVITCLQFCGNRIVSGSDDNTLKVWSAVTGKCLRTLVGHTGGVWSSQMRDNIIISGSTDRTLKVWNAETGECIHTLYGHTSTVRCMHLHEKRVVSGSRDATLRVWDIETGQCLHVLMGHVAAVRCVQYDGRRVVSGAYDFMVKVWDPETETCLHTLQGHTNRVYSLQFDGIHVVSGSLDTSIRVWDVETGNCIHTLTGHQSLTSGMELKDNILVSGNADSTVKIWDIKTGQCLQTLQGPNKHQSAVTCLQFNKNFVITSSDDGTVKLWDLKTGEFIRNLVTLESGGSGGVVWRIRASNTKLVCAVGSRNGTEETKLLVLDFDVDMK
GPR151 activ = activates the human receptor GPR151. Q8TDV0. PathHunter beta-arrestin GPR151 cells, luminescence. activation, % at 11.2 µM. actives 1% (n = 650,000). AID 1508602; in the data active = activation above about 4.9%
TEAD-YAP inh = TEAD-YAP interaction inhibition; HEK-TIYL cells, TEAD-Gal4/YAP UAS-luciferase luminescence; inhibition, % at 9.12 µM; actives 1.4% (n = 640,000); AID 1259422; in the data active = inhibition above about 32%
A number is an active result.

For Cc1ccc(-c2cc(C(=O)N/N=C/c3cccc(O)c3)[nH]n2)cc1 the results were MITF primary inactive, FBW7 act inactive, GPR151 activ inactive and TEAD-YAP inh 35.
For COc1ccc(S(=O)(=O)Oc2cc(C)cc(C)c2CN2CCOCC2)cc1 the results were MITF primary inactive, FBW7 act inactive, GPR151 activ inactive and TEAD-YAP inh 37.3.
N#C/C(=C\c1cn(Cc2ccc(Cl)cc2)c2ccccc12)C(N)=O was read as MITF primary inactive, FBW7 act inactive, GPR151 activ inactive and TEAD-YAP inh inactive.
Screening O=C(Cc1ccc(F)cc1)Nc1cc(Nc2ccccc2CO)c(C(F)(F)F)cn1 returned MITF primary inactive, FBW7 act inactive, GPR151 activ inactive and TEAD-YAP inh 62.
O=C(C(Cl)Cl)C12CC3CC(CC(C3)C1)C2 was read as MITF primary inactive, FBW7 act inactive, GPR151 activ inactive and TEAD-YAP inh inactive.
For O=C(NCCCc1ccccc1)C1CCN(C(=O)N2CCOc3ccc(Cl)cc32)CC1 the results were MITF primary inactive, FBW7 act inactive, GPR151 activ inactive and TEAD-YAP inh inactive.
For CS(=O)(=O)N(Cc1ccccc1)c1ccccc1C(=O)NCc1ccccc1Cl the results were MITF primary inactive, FBW7 act inactive, GPR151 activ inactive and TEAD-YAP inh inactive.
Screening Cc1sc2nc(C3CCCN(C(=O)c4ccco4)C3)[nH]c(=O)c2c1C (stereo not drawn) returned MITF primary inactive, FBW7 act inactive, GPR151 activ inactive and TEAD-YAP inh inactive.
For CCn1nnc(NC(=O)c2ccc(OC(C)C)cc2)n1 the results were MITF primary inactive, FBW7 act inactive, GPR151 activ inactive and TEAD-YAP inh 44.3.
For COc1ccc(C2CC(=O)N(CC(=O)c3ccccc3)c3ccccc3S2)cc1OC (stereo not drawn) the results were MITF primary inactive, FBW7 act inactive, GPR151 activ inactive and TEAD-YAP inh 75.7.
For O=C(CCc1ccccc1)Nc1ccc(Oc2ccc3c(c2)C(=O)NC3=O)cc1 the results were MITF primary inactive, FBW7 act inactive, GPR151 activ inactive and TEAD-YAP inh 52.
Screening CC(C)=CCC/C(C)=C/CC(C)(C)CNCCN1CCNCC1 returned MITF primary inactive, FBW7 act inactive, GPR151 activ inactive and TEAD-YAP inh 58.
`CC(=O)c1cccc(-c2nc(C)cc(NCCOc3ccccc3)n2)c1` gave MITF primary inactive, FBW7 act inactive, GPR151 activ inactive and TEAD-YAP inh inactive.
Screening Cc1ccc2nc(-c3cc(N)cc(N)c3)oc2c1 returned MITF primary inactive, FBW7 act inactive, GPR151 activ inactive and TEAD-YAP inh 56.
For CCOC(=O)/C(=C/c1ccc(Cl)cc1)C(C)=O the results were MITF primary inactive, FBW7 act inactive, GPR151 activ inactive and TEAD-YAP inh inactive.
CC1=C(C(=O)OCc2ccc3c(c2)OCO3)C(c2ccccc2)NC(=O)N1 (stereo not drawn) was read as MITF primary inactive, FBW7 act inactive, GPR151 activ inactive and TEAD-YAP inh 51.
CC(=N/O)/C(C)=N\NC(=O)c1ccccn1 was read as MITF primary inactive, FBW7 act inactive, GPR151 activ inactive and TEAD-YAP inh 45.
For COc1cc2cc3c(N)c(C(=O)NCc4ccco4)sc3nc2cc1OC the results were MITF primary inactive, FBW7 act inactive, GPR151 activ inactive and TEAD-YAP inh inactive.
`Fc1ccc(CCn2c(C3COc4ccccc4O3)nc3ncc(-c4ccncc4)cc32)cc1` (stereo not drawn) gave MITF primary inactive, FBW7 act inactive, GPR151 activ inactive and TEAD-YAP inh 51.
Screening COc1ccc(C(C)C)cc1S(=O)(=O)Nc1cccc(O)c1 returned MITF primary inactive, FBW7 act inactive, GPR151 activ inactive and TEAD-YAP inh inactive.
COc1cc(-c2noc(C3CC(=O)N(c4ccc(C)cc4C)C3)n2)cc(OC)c1OC (stereo not drawn) was read as MITF primary inactive, FBW7 act inactive, GPR151 activ inactive and TEAD-YAP inh 44.
For Nc1nnnn1/N=C/C=C/c1cccc([N+](=O)[O-])c1 the results were MITF primary inactive, FBW7 act inactive, GPR151 activ inactive and TEAD-YAP inh inactive.
For CC(C)(C)c1cc(C(=O)N/N=C/c2cc(Cl)ccc2O)n[nH]1 the results were MITF primary inactive, FBW7 act inactive, GPR151 activ inactive and TEAD-YAP inh 75.5.
Screening CCc1n[nH]c(=O)c2cc3sc(C)cc3n12 returned MITF primary inactive, FBW7 act inactive, GPR151 activ inactive and TEAD-YAP inh inactive.
Screening COc1ccc(NC(=O)C(=O)N/N=C/c2ccc(C(=O)O)cc2)c(OC)c1 returned MITF primary inactive, FBW7 act inactive, GPR151 activ inactive and TEAD-YAP inh inactive.
For CCC(C)c1ccccc1OCCNCCOC (stereo not drawn) the results were MITF primary inactive, FBW7 act inactive, GPR151 activ inactive and TEAD-YAP inh inactive.
For CCOc1ccc(C2C(C#N)=C(N)N(c3ccc(C)cc3)C3=C2C(=O)CCC3)cc1 (stereo not drawn) the results were MITF primary inactive, FBW7 act inactive, GPR151 activ inactive and TEAD-YAP inh 57.
For O=C(O)CCCNC(=O)/C(=C/c1ccc(Br)cc1)NC(=O)c1ccco1 the results were MITF primary inactive, FBW7 act inactive, GPR151 activ inactive and TEAD-YAP inh inactive.
Screening COc1cccc(N2C(=O)/C(=C/c3ccc([N+](=O)[O-])o3)C(=O)NC2=S)c1 returned MITF primary 71, FBW7 act inactive, GPR151 activ inactive and TEAD-YAP inh inactive.
Nc1ccc2nc(-c3ccccn3)[nH]c2c1 was read as MITF primary inactive, FBW7 act inactive, GPR151 activ inactive and TEAD-YAP inh inactive.
COc1ccc(Cc2cnc(NC(=O)COc3ccccc3Cl)s2)cc1 was read as MITF primary inactive, FBW7 act inactive, GPR151 activ inactive and TEAD-YAP inh 58.
`O=C(CCCN1C(=O)c2ccccc2C1=O)Nc1ccc(C(=O)O)cc1` gave MITF primary inactive, FBW7 act inactive, GPR151 activ inactive and TEAD-YAP inh inactive.
`CC[n+]1ccc(Cc2ccc([N+](=O)[O-])cc2)cc1` gave MITF primary inactive, FBW7 act inactive, GPR151 activ inactive and TEAD-YAP inh inactive.
Screening O=C(Nc1ccc2c(c1)Cc1ccccc1-2)c1cc(Br)ccc1Cl returned MITF primary inactive, FBW7 act inactive, GPR151 activ inactive and TEAD-YAP inh 50.
`Cc1ccn2cc(-c3ccc(F)cc3)nc2c1` gave MITF primary inactive, FBW7 act inactive, GPR151 activ inactive and TEAD-YAP inh 73.
For O=[N+]([O-])c1cc(Cl)c2oc(-c3ccc(O)cc3)nc2c1 the results were MITF primary inactive, FBW7 act inactive, GPR151 activ inactive and TEAD-YAP inh 55.
`c1ccc(-c2cnc(SCCN3CCOCC3)n2CC2CCCO2)cc1` (stereo not drawn) gave MITF primary 57.2, FBW7 act inactive, GPR151 activ inactive and TEAD-YAP inh inactive.
Screening c1cc(Nc2nc(Nc3ccc4c(c3)OCO4)c3ncn(-c4ccsc4)c3n2)ncn1 returned MITF primary inactive, FBW7 act 10.5, GPR151 activ inactive and TEAD-YAP inh inactive.
